Bioassay records deposited in PubChem BioAssay by National Center for Advancing Translational Sciences (NCATS).
An excerpt weighted towards active compounds, which were near 14% of everything screened.
4-MU autofl: compound fluoresces in the 4-MU spectral region | compound autofluorescence, 340/450 nm, 4-MU equivalents; hits give high values | max dye-equivalent concentration, M | hit rate 11% among 59,000; in the data active = max dye-equivalent concentration above about 10 nM; inconclusive = mostly about 1.1 nM to 9.6 nM
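Compounds in 100 mM Tris, pH 8.0, incubated 15 min at room temperature, then fluorescence read at 340 nm excitation/450 nm emission. Signal converted to 4-MU dye-equivalent concentration using an on-plate six-point 4-MU standard curve.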
A350 autofl: A350 region autofluorescence; Compound autofluorescence, 340/450 nm, Alexa 350 dye-equivalents; hits give high values; max dye-equivalent concentration, M; hit rate 11% among 59,000; AID 590; in the data active = max dye-equivalent concentration above about 10 nM; inconclusive = mostly about 1.1 nM to 9.6 nM
HADH2 inh: HADH2 (human) dehydrogenase inhibition. recombinant HADH2, NADH fluorescence, beta-hydroxybutyryl-CoA. Potency, µM (series often up to 57.1 µM), without a hit: at the top dose activity change, negative = inhibition, hits mostly inhibitors. hit rate 3.4% among 73,000. AID 886; also: potency is read from the fitted curve at half-maximal effect; % is scaled to controls: 0 for no effect and ±100 for the full control effect; nearly all actives have a fitted effect of over 60% in size
Target sequence (Q99714 whole entry, looked up, one chain of several): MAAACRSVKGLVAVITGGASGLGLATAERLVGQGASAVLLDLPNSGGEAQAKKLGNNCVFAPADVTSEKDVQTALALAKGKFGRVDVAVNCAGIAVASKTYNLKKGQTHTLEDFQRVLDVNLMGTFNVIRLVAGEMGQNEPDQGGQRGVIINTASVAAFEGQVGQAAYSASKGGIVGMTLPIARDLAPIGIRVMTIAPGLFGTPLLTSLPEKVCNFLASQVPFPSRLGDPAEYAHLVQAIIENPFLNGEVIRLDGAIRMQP
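Activity measured as NADH fluorescence gain (360/450 nm), taken as the change between first and last reads of a 4-min kinetic run. Conditions: pH 9.0 Tris buffer, 20 nM E. coli-expressed His-tagged enzyme, 1 mM NAD+, 90 uM beta-hydroxybutyryl-CoA; 15-min compound preincubation.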
HSD17B inh: HSD17B dehydrogenase inhibition. recombinant HSD17B10, NADH fluorescence kinetic. Q99714. hit rate 7.6% among 75,000. Potency, µM (series often up to 57.1 µM), without a hit: at the highest dose activity change, negative = inhibition, usual class: inhibitors. AID 893;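 also: the protocol describes HADH2 (HSD17B10) and not the HSD17B4 of the title; potency is read from the fitted curve at half-maximal effect; % is scaled to controls: 0 for no effect and ±100 for the full control effect; nearly all actives have a fitted effect of over 70% in size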
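His-tagged E. coli-expressed HADH2 at 20 nM in 100 mM Tris-HCl pH 9.0 with 0.01 % Tween-20, preincubated 15 min with compound at room temperature. Reaction with 1 mM NAD+ and 90 uM beta-hydroxybutyryl coenzyme A; NADH fluorescence (360/450 nm) read kinetically over 4 min, last minus first point.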
AID923: qHTS Assay for Allosteric/Competitive Inhibitors of Caspase-1: Spectroscopic Profiling in AFC Spectral Region; compound fluorescence, AFC spectral region (405/520 nm); hit rate 1.1% among 75,000; AID 923, 2007; Potency, µM (top dose mostly 57.5 µM), without a hit: top-dose fluorescence increase, hits mostly activators; also: potency is read from the fitted curve at half-maximal effect; 0% is about no effect
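Titrations up to 57 uM read every 20 sec for 3 min (405/520 nm) with 50 nM caspase 1 and 5 uM Ac-WEHD-AFC, pH 7.5 HEPES buffer. Fluorescence-vs-time intercept gave baseline, scaled against on-plate AFC standard.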
CRE-bla Fsk: alters forskolin-stimulated CRE reporter signaling in CHO cells; CHO CRE-bla reporter (cAMP response element driving beta-lactamase), forskolin EC10, beta-lactamase ratio; Potency, µM (titrated, usually from 38.2 µM), for the others: at the highest dose activity change, negative = inhibition, most hits filed as activators; hit rate 2.5% among 71,000; active = well fitted activation curve with a large enough effect in the signal ratio, with a control signal flat, not every such curve was filed as active; inconclusive = small, poorly fitted or top-dose-only effect, or effect the other way, or a change in a side signal; the % refers to the signal ratio; also: potency is read from the fitted curve at half-maximal effect; % of control where 0% means no effect
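Modulation of forskolin signalling: compounds in titration series added with EC10 NKH 477 to CHO cells carrying a CRE-driven beta-lactamase reporter, 3 h, 37C. CCF4 FRET ratio (460/530 nm, ex 405 nm) gives %activity and AC50.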
An asterisk follows results filed as active; i = inactive; ? = inconclusive; / = no result shown; [ ] = another dose, or the depositor's remark. Unless noted, calls follow the shape of the dose curve; as a rule, active = well fitted curve in the direction sought with a large enough effect; inconclusive = small, poorly fitted or top-dose-only effect, or another doubt; inactive = no such curve, though single readings can be large; an effect the other way counts as inactive or inconclusive.

SMILES	4-MU autofl	A350 autofl	HADH2 inh	HSD17B inh	AID923	CRE-bla Fsk
COC(=O)[C@@]1(Cc2ccc(OC)cc2)[C@H]2c3cc(C(=O)N(C)C)n(Cc4ccc(C(F)(F)F)nc4)c3C[C@H]2CN1C(=O)c1ccccc1	/	/	6%	6%	-4%	3%
C=CCOc1ccccc1C1C2=C(CC(C)(C)CC2=O)Nc2c1c(=O)n(C)c(=O)n2C (stereo not given)	6.3e-07M*	8.2e-07M*	-6%	13µM*	10%	12%
CC[C@H]1C2=C3C(CC[C@H]4C(OCc5ccc(F)cc5C(F)(F)F)OC[C@](C)([C@@H]34)N(C(=O)OC(C)(C)C)C2)C(COC)C1COC (stereo not given in full)	/	/	3%	15%	-1%	0%
Cc1oc2c(CN3CCCC3)c(O)ccc2c(=O)c1-c1ccccc1	6.9e-07M*	9.3e-07M*	32µM*	25µM*	3%	6%
C[C@@H]1CCCN(C[C@@H](O)CN2CCCc3ccccc32)C1	i	i	5%[11.4 µM]	0%[11.4 µM]	5%[11.5 µM]	-2%[7.6 µM]
CC(C)[C@@H](CC(=O)N[C@@H]1CCCC[C@H]1C(=O)N[C@H](CC(=O)N[C@@H](CCC(=O)O)CC(=O)O)Cc1c[nH]c2ccccc12)NC(=O)C[C@H](Cc1ccccc1)NC(=O)[C@@H]1CCCC[C@H]1N	/	/	-16%	/	/	-20%
CCCCN(C)C(=O)c1c[nH]c2ccc(S(=O)(=O)N3CCOCC3)cc2c1=O	/	/	20µM*	32µM*	0%	-8%
COc1ccccc1NC(=O)CSc1nnc(-c2ccccn2)n1Cc1ccco1	i	i	-3%	-5%	0%	10µM*
COc1ccc(C[C@@H]2C(=O)N[C@H](C)C(=O)N(C)[C@@H]3Cc4ccc(cc4)Oc4cc(ccc4O)C[C@H](C(=O)N[C@@H](C)C(=O)N[C@H](C)C(=O)N2C)N(C)C3=O)cc1	i	i	9%[11.4 µM]	-3%[11.4 µM]	-2%[11.5 µM]	?
CC(=O)N1CCC2(CCCN(c3cccc(-c4ccccc4)c3)C2)CC1	i	i	-14%	?	2%	?
N#Cc1c(NCCCO)nc(-c2ccccc2)c2c1CCCC2	2.5e-07M*	2.9e-07M*	/	/	/	/
O=c1[nH]c(CN2CCN(Cc3ccccc3)CC2)nc2sc3c(c12)CCC3	1.5e-08M*	1.4e-08M*	17%	?	3%	?
COc1ccc2[nH]c(C)c(CCN3C(=O)OC(C)(C)C3(C)O)c2c1 (stereo not given)	/	/	-14%	-29%	-1%	-6%
COc1cc2cc3c(N)c(C(=O)NCc4ccco4)sc3nc2cc1OC	i	i	-1%	8%	3%	?
Cn1c(=O)c2[nH]c(SCCN3CCOCC3)nc2n(C)c1=S	i	i	?	?	1%[11.5 µM]	9%[7.6 µM]
COC(=O)[C@@]1(Cc2ccc(F)cc2)[C@H]2c3cc(C(=O)N(C)C)n(CCF)c3C[C@H]2CN1C(=O)c1ccccc1	/	/	6%	9%	3%	-15%
CCOC(=O)c1ccc(NC(=O)N2CCN(c3ccccn3)CC2)cc1	i	i	-14%	32µM*	-1%	3%
CN(C)c1ccc(C(c2nnnn2C(C)(C)C)N2CCN(C(=O)c3ccco3)CC2)cc1 (stereo not given)	i	i	-4%	4%	0%	7%
Cn1cccc1C(=O)N1CCC2(CC1)CN(C(c1ccccc1)c1ccccc1)C2	i	i	-14%	-9%	0%	-19%
CC1(C)S[C@@H]2[C@H](NC(=O)C3(N)CCCCC3)C(=O)N2[C@@H]1C(=O)O	i	i	8%[11.4 µM]	2%[11.4 µM]	5%[11.5 µM]	-7%[7.6 µM]
NC(=O)C(=O)O	i	i	-12%	8%	2%	-1%
CC(C)=CCC/C(C)=C/CO/N=C1/C[C@@H](O)[C@@H](O)[C@@H]2[C@@H]3C(=O)N(C4CCCCC4)C(=O)[C@H]3CC[C@@H]12	/	/	8%[11.4 µM]	-6%[11.4 µM]	1%[11.5 µM]	/
CCCCn1c(CN2CCOCC2)nc2c1c(=O)n(C)c(=O)n2C	/	/	-15%	25µM*	6%	8%
O=C(O)C1=C/C(=C(/c2ccccc2)c2cc(C(=O)O)c(O)c3ccccc23)c2ccccc2C1=O	i	i	-10%[11.4 µM]	-25%[11.4 µM]	-4%[11.5 µM]	-7%[7.6 µM]
CC1(C)C(=O)C2C[C@]3(O)C4=CC(=O)OC(c5ccoc5)[C@]4(C)CCC3[C@](C)(C2=O)C1CC(=O)O (stereo not given in full)	/	/	/	0%	-1%	/
SMILES	4-MU autofl	A350 autofl	HADH2 inh	HSD17B inh	AID923	CRE-bla Fsk
COc1ccc(C)cc1NC(=O)CSc1nnc(COc2ccccc2)n1Cc1ccco1	5.9e-08M*	7.1e-08M*	5%	-21%	2%	-25%
CN1/C(=C\C(=O)COc2ccc3c(c2)OCO3)C(C)(C)c2ccccc21	2.9e-08M*	3.6e-08M*	9%	?	9%	-11%
O=c1cc(CO)occ1O	i	i	-18%	-1%	-1%	?
CSc1nnc2n(C3CCCCC3)c(=O)c3c4c(sc3n12)CCCC4	i	i	/	/	/	/
CC(=O)N1CCC2(CCCN(c3ccc(-c4ccccc4)cc3)C2)CC1	i	i	-22%	25µM*	4%	?
Cc1oc(-c2cccs2)nc1CS(=O)CC(=O)NC1CCCCCC1 (stereo not given)	/	/	?	16µM*	2%	?
Cc1cc2cc(CN(Cc3ccco3)C(=O)C3CCCCC3)c(=O)[nH]c2cc1C	i	i	-10%	11%	-1%	-3%
Cc1cc(Oc2ccccc2)nc2ccc(O)cc12	/	/	25µM*	25µM*	-1%	6%
O=C(Cn1cc2c(n1)CCCCC2)Nc1ccc(F)cc1F	/	/	13%	7%	-7%	0%
CC(=O)N1CCC2(CCCN(Cc3cc(C(F)(F)F)cc(C(F)(F)F)c3)C2)CC1	i	i	-4%	-3%	1%	-6%
Cn1c(=O)c2c(nc(CN3CCN(c4ccccc4F)CC3)n2CCN2CCOCC2)n(C)c1=O	1.4e-08M*	1.6e-08M*	2%	?	3%	?
COC(=O)n1c(=O)oc2ccccc21	i	i	-1%	10%	-2%	-8%
O=C(O)c1ccc(Cl)c(S(=O)(=O)Nc2ccccc2F)c1	/	/	-5%	9%	0%	/
Cn1cccc1C(=O)Nc1nc(-c2ccccn2)cs1	i	i	6.3µM*	-13%	1%	13%
Cc1cccc([C@@H]2CN(C)CCc3c2cc(O)c(O)c3Cl)c1	i	i	0.13µM*	?	1%	?
